Assay [1] addresses human Sirtuin 3 (SIRT3), SIRT3 (gene 23410) (UniProt Q9NTG7). The assay is described as follows: NVS_ENZ_hSIRT3: NovaScreen (NVS) Enzymatic Assay for human Sirtuin 3 (SIRT3) (AID 2283222). In a few lines: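 Cell-free enzyme assay with recombinant protein and fluorescent substrate, product separated by electrophoretic mobility shift; read 1 hour after dosing. Screened in duplicate at 25 uM, then singleton concentration-response up to 50 uM; loss of signal versus DMSO.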

Assay [2] addresses rabbit Imidazoline 2 Central (I2C), CKB (gene 100009085) (UniProt P00567). The assay can be described thus: NVS_ENZ_rabI2C: NovaScreen (NVS) Enzymatic Assay for rabbit Imidazoline 2 Central (I2C) (AID 2283228). In a few lines: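 Rabbit brain membranes, cell-free; readout by filter-based scintillation counting 1.5 hours after dosing, loss of signal vs DMSO. Initial duplicate test at 25 uM, then concentration-response with 50 uM top concentration.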

Assay [3] deals with human Sirtuin 2 (SIRT2), SIRT2 (gene 22933) (UniProt Q8IXJ6). The assay is described as follows: NVS_ENZ_hSIRT2: NovaScreen (NVS) Enzymatic Assay for human Sirtuin 2 (SIRT2) (AID 2283217). The procedure, abridged:
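Single-point duplicate screen at 25 uM, then concentration-response (max 50 uM) for chemicals passing threshold. Enzyme activity of recombinant human SIRT2 measured after 1 hr by fluorescence with mobility-shift separation of product; DMSO baseline.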

Assay [4] addresses human Vascular Endothelial Growth Factor Receptor 1 (VEGFR1), FLT1 (gene 2321) (UniProt P17948). The assay can be described thus: NVS_ENZ_hVEGFR1: NovaScreen (NVS) Enzymatic Assay for human Vascular Endothelial Growth Factor Receptor 1 (VEGFR1) (AID 2283226). The procedure, abridged:
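Kinase activity of recombinant human VEGFR1 was read by fluorescence after electrophoretic separation of product from substrate, 1 h post-dosing; initial duplicate single-point testing at 25 uM, followed by concentration-series follow-up, with DMSO as baseline.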

Assay [5] deals with human Vascular Endothelial Growth Factor Receptor 3 (VEGFR3), FLT4 (gene 2324) (UniProt P35916). The assay is described as follows: NVS_ENZ_hVEGFR3: NovaScreen (NVS) Enzymatic Assay for human Vascular Endothelial Growth Factor Receptor 3 (VEGFR3) (AID 2283229). In a few lines:
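Chemicals first run in duplicate at 25 uM, with actives re-tested in concentration series to a top of 50 uM. Recombinant VEGFR3 activity measured after 1 h via fluorescence with mobility-shift product separation; inhibition fitted relative to DMSO.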

For assay [6], the target named is human Vascular Endothelial Growth Factor Receptor 2 (VEGFR2), KDR (gene 3791) (UniProt P35968). The assay is described as follows: NVS_ENZ_hVEGFR2: NovaScreen (NVS) Enzymatic Assay for human Vascular Endothelial Growth Factor Receptor 2 (VEGFR2) (AID 2283230). The procedure, abridged:
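Cell-free recombinant VEGFR2 kinase, fluorescent substrate with electrophoretic mobility-shift separation; read 1 h after dosing. Screened at 25 uM in duplicate, hits to concentration-response up to 50 uM; loss-of-signal versus DMSO.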

Assay [7] has as its target sheep Cyclooxygenase-2 (Cox2), PTGS2 (gene 443460) (UniProt P79208). The assay can be described thus: NVS_ENZ_oCOX2: NovaScreen (NVS) Enzymatic Assay for sheep Cyclooxygenase-2 (Cox2) (AID 2283231). The procedure, abridged:
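Enzyme extracted from ovine placenta tested cell-free; activity read colorimetrically by absorbance 0.66 hour after dosing. Primary screen in duplicate at 25 uM; hits rerun as concentration series to 50 uM, loss of signal versus DMSO baseline.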

The target in assay [8] is human Tropomyosin Receptor Kinase A (TRKA), NTRK1 (gene 4914) (UniProt P04629). The assay can be described thus: NVS_ENZ_hTrkA: NovaScreen (NVS) Enzymatic Assay for human Tropomyosin Receptor Kinase A (TRKA) (AID 2283224). In a few lines: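 Compounds were screened at 25 uM in duplicate, then concentration series to a 50 uM top for those meeting threshold (e.g. 30% inhibition). Enzyme was recombinant human TrkA, incubated 1 h. Product formation was quantified by fluorescence after mobility-shift separation.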

The target in assay [9] is human Sirtuin 1 (SIRT1), SIRT1 (gene 23411) (UniProt Q96EB6). The assay can be described thus: NVS_ENZ_hSIRT1: NovaScreen (NVS) Enzymatic Assay for human Sirtuin 1 (SIRT1) (AID 2283219). In a few lines: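 Cell-free recombinant SIRT1 with a fluorescent substrate; substrate and product separated by electrophoretic mobility shift and read by fluorescence intensity, 1 h after dosing. Primary screen at 25 uM in duplicate; hits re-run in concentration-response up to 50 uM, relative to DMSO.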

The target in assay [10] is human SRC Proto-Oncogene, Non-receptor Tyrosine Kinase (SRC), SRC (gene 6714) (UniProt P12931). The assay is described as follows: NVS_ENZ_hSRC: NovaScreen (NVS) Enzymatic Assay for human SRC Proto-Oncogene, Non-receptor Tyrosine Kinase (SRC) (AID 2283223). In a few lines: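 Compounds passing 30% inhibition at 25 uM (duplicate) were titrated to a top concentration of 50 uM. Enzyme activity read by fluorescence with mobility-shift substrate/product separation after 1 h; DMSO baseline.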

Structures are written as SMILES. Results filed as inconclusive are left out. Active and inactive are the calls of the source. Rule for the calls: active = hit-call score of the fitted dose curve at least 0.9, where 1 is the maximum; inconclusive = response in the unintended direction; inactive = score below 0.9.

Broadly, the AC50 is the concentration giving half of the maximal activity seen.

Chain of human Sirtuin 3 (SIRT3), SIRT3 (gene 23410) (Q9NTG7 whole entry, looked up): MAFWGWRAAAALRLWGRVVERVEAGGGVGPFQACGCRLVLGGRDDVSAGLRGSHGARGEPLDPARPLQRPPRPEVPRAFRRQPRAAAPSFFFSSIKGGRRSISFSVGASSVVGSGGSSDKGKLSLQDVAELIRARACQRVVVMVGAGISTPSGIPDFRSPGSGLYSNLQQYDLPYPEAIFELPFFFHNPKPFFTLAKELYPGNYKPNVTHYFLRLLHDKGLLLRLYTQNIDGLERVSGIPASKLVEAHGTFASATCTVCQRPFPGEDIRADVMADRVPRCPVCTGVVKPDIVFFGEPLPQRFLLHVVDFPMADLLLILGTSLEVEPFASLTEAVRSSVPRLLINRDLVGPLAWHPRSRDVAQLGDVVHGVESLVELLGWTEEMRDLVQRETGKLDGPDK
Chain of human Vascular Endothelial Growth Factor Receptor 1 (VEGFR1), FLT1 (gene 2321) (P17948 whole entry, looked up): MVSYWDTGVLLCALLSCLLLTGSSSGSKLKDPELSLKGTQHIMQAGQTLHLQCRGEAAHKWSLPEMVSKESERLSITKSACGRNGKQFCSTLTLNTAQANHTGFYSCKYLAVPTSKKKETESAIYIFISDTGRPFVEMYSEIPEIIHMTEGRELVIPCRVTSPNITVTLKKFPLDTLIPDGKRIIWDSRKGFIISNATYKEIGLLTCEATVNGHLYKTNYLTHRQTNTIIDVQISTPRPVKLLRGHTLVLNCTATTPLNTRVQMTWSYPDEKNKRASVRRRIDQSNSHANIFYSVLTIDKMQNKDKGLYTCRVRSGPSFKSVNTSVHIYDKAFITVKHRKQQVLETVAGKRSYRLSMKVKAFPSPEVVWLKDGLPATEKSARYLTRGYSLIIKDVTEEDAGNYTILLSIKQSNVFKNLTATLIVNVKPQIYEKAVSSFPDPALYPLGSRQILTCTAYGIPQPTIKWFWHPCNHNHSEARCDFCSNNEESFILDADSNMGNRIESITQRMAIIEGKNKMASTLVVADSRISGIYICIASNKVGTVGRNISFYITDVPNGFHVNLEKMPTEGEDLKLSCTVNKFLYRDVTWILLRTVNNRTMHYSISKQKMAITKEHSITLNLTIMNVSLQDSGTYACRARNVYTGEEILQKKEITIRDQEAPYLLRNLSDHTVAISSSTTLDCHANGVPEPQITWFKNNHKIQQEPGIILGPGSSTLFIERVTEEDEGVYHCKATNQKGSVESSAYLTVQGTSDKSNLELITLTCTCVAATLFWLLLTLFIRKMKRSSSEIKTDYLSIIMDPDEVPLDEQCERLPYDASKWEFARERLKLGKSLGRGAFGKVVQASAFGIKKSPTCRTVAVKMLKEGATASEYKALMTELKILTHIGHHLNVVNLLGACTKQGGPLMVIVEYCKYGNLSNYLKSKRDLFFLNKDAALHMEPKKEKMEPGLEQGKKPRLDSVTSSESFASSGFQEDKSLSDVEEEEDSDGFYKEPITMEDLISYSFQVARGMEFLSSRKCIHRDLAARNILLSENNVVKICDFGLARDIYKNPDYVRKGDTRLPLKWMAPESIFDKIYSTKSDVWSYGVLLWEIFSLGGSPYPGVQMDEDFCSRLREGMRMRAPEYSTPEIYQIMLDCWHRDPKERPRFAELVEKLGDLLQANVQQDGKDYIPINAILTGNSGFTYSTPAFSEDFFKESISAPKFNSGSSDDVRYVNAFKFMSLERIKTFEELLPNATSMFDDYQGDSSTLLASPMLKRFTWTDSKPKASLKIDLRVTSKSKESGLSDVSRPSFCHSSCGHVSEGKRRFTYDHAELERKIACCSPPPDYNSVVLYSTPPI
Chain of human Sirtuin 2 (SIRT2), SIRT2 (gene 22933) (Q8IXJ6 whole entry, looked up): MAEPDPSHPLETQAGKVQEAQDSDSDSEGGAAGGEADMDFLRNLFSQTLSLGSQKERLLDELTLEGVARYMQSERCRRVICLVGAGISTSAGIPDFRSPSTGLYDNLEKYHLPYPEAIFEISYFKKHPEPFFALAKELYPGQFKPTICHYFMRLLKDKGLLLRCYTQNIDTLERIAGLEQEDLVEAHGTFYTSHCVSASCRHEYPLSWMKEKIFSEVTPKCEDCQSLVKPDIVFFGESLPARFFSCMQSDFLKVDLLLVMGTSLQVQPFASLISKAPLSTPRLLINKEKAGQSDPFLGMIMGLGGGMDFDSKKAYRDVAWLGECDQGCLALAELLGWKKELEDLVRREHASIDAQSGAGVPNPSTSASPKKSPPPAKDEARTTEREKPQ
Chain of human Vascular Endothelial Growth Factor Receptor 2 (VEGFR2), KDR (gene 3791) (P35968 whole entry, looked up): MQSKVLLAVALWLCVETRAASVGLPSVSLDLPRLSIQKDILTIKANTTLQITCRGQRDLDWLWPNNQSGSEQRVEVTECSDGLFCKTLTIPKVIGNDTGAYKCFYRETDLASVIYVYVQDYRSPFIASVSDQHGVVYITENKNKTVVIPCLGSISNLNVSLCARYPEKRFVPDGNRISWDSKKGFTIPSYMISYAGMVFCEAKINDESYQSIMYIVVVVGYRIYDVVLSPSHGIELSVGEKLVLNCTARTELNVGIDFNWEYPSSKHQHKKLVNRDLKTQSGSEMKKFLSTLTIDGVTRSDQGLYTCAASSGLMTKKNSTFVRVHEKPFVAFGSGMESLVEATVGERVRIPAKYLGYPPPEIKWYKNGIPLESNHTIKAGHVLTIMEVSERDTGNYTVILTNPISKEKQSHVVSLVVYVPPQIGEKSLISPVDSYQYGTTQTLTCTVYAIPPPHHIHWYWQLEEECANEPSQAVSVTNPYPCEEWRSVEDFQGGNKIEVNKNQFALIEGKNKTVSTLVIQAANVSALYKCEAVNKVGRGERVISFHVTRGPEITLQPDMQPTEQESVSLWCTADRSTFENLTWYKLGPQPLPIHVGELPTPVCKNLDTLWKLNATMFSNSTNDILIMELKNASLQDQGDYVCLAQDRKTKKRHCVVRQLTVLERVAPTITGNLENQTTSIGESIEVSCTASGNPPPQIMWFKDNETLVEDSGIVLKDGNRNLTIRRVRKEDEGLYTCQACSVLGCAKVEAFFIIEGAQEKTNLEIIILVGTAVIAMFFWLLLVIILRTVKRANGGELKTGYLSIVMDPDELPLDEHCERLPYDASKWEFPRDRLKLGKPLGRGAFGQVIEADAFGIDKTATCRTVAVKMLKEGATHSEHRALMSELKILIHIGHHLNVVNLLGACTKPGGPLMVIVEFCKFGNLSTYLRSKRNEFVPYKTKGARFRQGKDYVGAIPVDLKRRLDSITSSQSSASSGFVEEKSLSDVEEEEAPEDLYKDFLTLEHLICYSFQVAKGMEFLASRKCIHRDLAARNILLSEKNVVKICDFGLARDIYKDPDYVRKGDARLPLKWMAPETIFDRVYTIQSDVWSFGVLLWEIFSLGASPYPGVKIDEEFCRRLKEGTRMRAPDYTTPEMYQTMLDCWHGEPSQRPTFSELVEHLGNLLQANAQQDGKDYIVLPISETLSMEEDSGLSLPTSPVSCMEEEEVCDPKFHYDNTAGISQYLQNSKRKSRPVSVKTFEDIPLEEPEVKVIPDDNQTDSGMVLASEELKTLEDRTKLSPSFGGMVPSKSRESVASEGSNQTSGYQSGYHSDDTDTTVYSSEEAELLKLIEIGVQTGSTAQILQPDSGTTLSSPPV
Chain of human Vascular Endothelial Growth Factor Receptor 3 (VEGFR3), FLT4 (gene 2324) (P35916 whole entry, looked up): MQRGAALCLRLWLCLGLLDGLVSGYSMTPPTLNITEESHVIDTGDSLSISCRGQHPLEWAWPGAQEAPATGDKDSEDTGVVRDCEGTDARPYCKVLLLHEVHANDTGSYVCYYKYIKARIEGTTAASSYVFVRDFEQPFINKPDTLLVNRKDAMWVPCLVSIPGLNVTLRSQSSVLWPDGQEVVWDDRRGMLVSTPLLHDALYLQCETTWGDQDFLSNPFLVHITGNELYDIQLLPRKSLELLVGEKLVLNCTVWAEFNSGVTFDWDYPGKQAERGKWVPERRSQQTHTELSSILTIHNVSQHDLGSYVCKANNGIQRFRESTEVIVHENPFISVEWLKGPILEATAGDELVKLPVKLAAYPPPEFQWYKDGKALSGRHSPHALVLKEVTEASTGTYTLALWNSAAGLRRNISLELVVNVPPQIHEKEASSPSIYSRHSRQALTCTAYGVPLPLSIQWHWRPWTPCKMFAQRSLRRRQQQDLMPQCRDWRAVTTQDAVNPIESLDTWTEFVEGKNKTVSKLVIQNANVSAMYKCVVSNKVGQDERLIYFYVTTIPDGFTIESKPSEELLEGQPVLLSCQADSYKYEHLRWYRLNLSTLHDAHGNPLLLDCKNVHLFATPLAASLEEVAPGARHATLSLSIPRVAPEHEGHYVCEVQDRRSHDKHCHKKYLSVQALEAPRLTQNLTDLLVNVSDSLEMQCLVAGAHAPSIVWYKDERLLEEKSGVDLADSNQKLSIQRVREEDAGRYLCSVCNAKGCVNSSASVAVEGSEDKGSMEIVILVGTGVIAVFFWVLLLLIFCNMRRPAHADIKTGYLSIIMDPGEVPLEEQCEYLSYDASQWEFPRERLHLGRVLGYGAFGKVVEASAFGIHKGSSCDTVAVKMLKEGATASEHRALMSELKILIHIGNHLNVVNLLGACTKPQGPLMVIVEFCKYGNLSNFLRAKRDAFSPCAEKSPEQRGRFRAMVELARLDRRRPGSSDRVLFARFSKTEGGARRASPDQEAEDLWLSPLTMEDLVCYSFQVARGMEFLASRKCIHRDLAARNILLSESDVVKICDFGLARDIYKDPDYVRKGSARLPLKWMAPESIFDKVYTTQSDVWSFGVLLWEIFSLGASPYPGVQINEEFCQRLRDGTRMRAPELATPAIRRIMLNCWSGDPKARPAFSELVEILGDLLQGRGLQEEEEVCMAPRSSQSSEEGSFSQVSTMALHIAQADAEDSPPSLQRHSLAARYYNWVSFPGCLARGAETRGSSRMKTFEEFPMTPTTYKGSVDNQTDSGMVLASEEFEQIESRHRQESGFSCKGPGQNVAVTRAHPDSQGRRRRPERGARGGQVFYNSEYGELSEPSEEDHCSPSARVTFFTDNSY

Regarding `Cc1[nH]cnc1C[C@H]1CCc2c(C)c3ccccc3n2C1=O`, the compound was classed as inactive in assay [1] and in [2].
With `CC[C@H](C)C(=O)O[C@H]1C[C@@H](C)C=C2C=C[C@H](C)[C@H](CC[C@@H]3C[C@@H](O)CC(=O)O3)[C@H]21`, the outcome in assay [3], in [1], in [4], in assay [5] and in [6] was inactive. In addition, the AC50 in [7] is 8.83 µM (active).
Regarding `CC(=O)OCCC(C)C`, the call in assay [3] and in assay [8] was inactive.
Consider `CNS(=O)(=O)c1cc(C(=O)N2CCC(CCN3C4CCC3CC(n3c(C)nc5ccccc53)C4)(c3cccc(F)c3)CC2)c(Cl)cc1F` (centres undefined), for which, in [3], the compound was called inactive.
For the compound `O=c1[nH]c2ccc(S(=O)CCN3CCC(Cc4ccc(F)cc4)CC3)cc2o1` (centres undefined), in [2], the AC50 was 6.76 µM (active).
As for `O=C(O)c1cc(N=Nc2ccc(S(=O)(=O)Nc3ccccn3)cc2)ccc1O`, the call in assay [4], in [5] and in assay [6] was inactive.
As to `Cn1c(=O)cc(Oc2ccc(F)cc2F)c2cnc(NCC(C)(C)O)nc21`, in [4], the AC50 is 29.9 µM (active). The compound was called inactive in [6].
On to `Cc1c(-c2cccnc2)c2ccccc2n1CCCCC(=O)O`, for which the compound was called inactive in [3].
Take `O=C(O)c1cccc(Oc2ccccc2)c1`: the result in assay [9], in [8] and in assay [5] was inactive.
For the compound `Clc1nc(Cl)c(Cl)c(Cl)c1Cl`, the compound was called inactive in assay [10].
`CN(C)c1ccc(N=NS(=O)(=O)O)cc1`: the compound was classed as inactive in [4], in assay [5] and in assay [6]. Besides, the AC50 in assay [2] was 23.8 µM (active).
Consider `COc1cccc(-c2ccc(/C=C\CN3CCCCCC3)cc2Cl)c1`, for which the AC50 is 16.6 µM (active) in [3], 3.06 µM (active) in [1] and 22.6 µM (active) in [2]. Further, the compound was called inactive in [6].
Consider `CC(C)c1cccc(C(C)C)c1N1C(=O)c2ccc(O)cc2C1=O`, for which the outcome in [4] and in assay [5] was inactive. The AC50 in assay [7] was 4.32 µM (active).
Consider `COCCOc1cc2cc(C(=O)NC3CCN(C(C)C)CC3)n(CC(=O)Nc3ccc(Cl)cn3)c2cn1`, for which the compound was classed as inactive in assay [10].

For the origin of these results see PubChem BioAssay (EPA / NIEHS).
